A word on the inhibition: it is the relative decrease from the control value, in per cent.

Hit rate of the full screen: of about 320,000 compounds, about 2,800 (0.88%) were called active. Shown is part of a subset that was picked to be rich in actives. Unmarked numbers belong to inactive results.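 Rule for the calls: active = inhibition above the mean inhibition of all tested compounds plus 3 SD, computed separately for each screening campaign (cut at about 15% in these data); inactive = the rest.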

59 molecules from PubChem BioAssay AID2235 (The Scripps Research Institute Molecular Screening Center, 2010) can be followed below.

Serine/threonine-protein phosphatase PP1-alpha catalytic subunit (Homo sapiens), sequence (P62136 whole entry, looked up): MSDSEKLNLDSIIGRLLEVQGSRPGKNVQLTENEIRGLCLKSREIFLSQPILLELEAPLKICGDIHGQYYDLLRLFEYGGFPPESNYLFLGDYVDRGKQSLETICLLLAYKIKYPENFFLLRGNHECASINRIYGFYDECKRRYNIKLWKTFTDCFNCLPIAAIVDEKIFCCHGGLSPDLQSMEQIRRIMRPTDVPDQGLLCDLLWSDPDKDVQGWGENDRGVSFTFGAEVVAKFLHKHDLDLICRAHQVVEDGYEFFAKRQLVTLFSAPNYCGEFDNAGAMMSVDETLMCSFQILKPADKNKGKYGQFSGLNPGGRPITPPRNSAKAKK

The experiment concerns the target Serine/threonine-protein phosphatase PP1-alpha catalytic subunit (Homo sapiens) (UniProt P62136). The experiment in a line: inhibition of human PP1 catalytic subunit – biochemical, fluorescence, OMFP substrate, single point, counter-screen for PP5 inhibitor project, primary screen (AID 2235). The conditions noted are these: purified PP1alpha, at 6.7 µM, active compounds read high. For orientation: Counterscreens check selectivity or assay interference.
As to `Cc1ccc(CSCC2Nc3ccc(C(=O)N4CCN(c5ccc(F)cc5)CC4)cc3NC2=O)cc1` (centres undefined), the inhibition was 17.7% (active). The figure for `O=C(CC1N=C2c3ccccc3N=C(SCc3ccccc3Cl)N2C1=O)NCc1ccco1` (centres undefined) is 1.15%. The figure for `Cc1ccc(C)c(NC(=O)CSc2nc3c(oc4ccccc43)c(=O)n2-c2ccccc2)c1` is 10.1%. As for `CC(=O)Nc1ccc(C(=O)NNC(=O)CCCCC(=O)NNC(=O)c2ccc(NC(C)=O)cc2)cc1`, the figure is -4.34%.

In the case of `CCCCCCCCCCOC(=O)Cn1c(COc2cccc(OC)c2)[n+](C)c2ccccc21`, the inhibition is 33% (active). Take `Cc1ccc(N=C2NC(=O)/C(=C/C=C/c3ccco3)S2)cc1C`: the inhibition was 16.1% (active). The figure for `Cc1cc(C)cc(NC(=O)NCc2ccccn2)c1` is -2.05%; for `CC(=O)Nc1ccc(S(=O)(=O)N2CCn3cccc3C2C)cc1` (centres undefined) it is 0.86%; for `CC(C)(C)c1ccccc1NC(=O)CN1C(=O)NC2(CCCC2)C1=O` it is -2.93%. With `OCCCN1c2ccccc2Nc2nnc(-c3ccccc3)cc21`, the inhibition is 21.4% (active). As for `CC1CCCN(S(=O)(=O)c2ccc(C(=O)Nc3nnc(-c4ccncc4)o3)cc2)C1` (centres undefined), the figure is 7.97%. As to `Cc1ccc(OCC(=O)N2CCN(S(=O)(=O)c3ccc(Cl)s3)CC2)cc1C`, the inhibition was 2.28%. Consider `CCn1c(=O)c(C(=O)NCc2ccc3c(c2)OCO3)c(O)c2ccccc21`, for which the inhibition is -4.95%.

Turning to `CCOC(=O)C1=C(CCc2ccccc2)NC(=O)NC1c1ccc2ccccc2c1` (centres undefined), the inhibition was 9.37%.

Regarding `COc1ccc(NC(=S)SC)cc1OC`, the inhibition was -7.31%. As for `COc1ccccc1C(=O)NC(=O)COC(=O)C1CC1`, the figure is -1.39%; as for `COc1cc(NC(=O)CSc2nnc3ccc(-c4ccncc4)nn23)cc(OC)c1`, -2.13%; as for `CS(=O)(=O)N(Cc1nc2sc3c(c2c(=O)[nH]1)CCCC3)C1CCCCC1`, 1.31%. On to `O=C(NCc1ccccc1)C(c1cccnc1)N(C(=O)c1csnn1)c1ccc(F)cc1` (centres undefined), for which the inhibition is 8.74%. The figure for `OCCNc1nc(Nc2ccc(Cl)c(Cl)c2)nc2ccccc12` is 23.4% (active); for `CC(C)(C)C(=O)NC(NC(=S)Nc1ccc(S(N)(=O)=O)cc1)C(Cl)(Cl)Cl` (centres undefined) it is 1.25%; for `OCCN(Cc1ccccc1)Cc1ccc(Cl)cc1` it is 5.28%. The figure for `CC(C)c1cc(C(N)=O)c(NC(=O)c2cccc(COc3ccc(Br)cc3)c2)s1` is 6.73%; for `CCN(CC(=O)Nc1cc(Cl)ccc1C)C(=O)CN1C(=O)NC2(CCCC2)C1=O` it is 0.75%. As for `N#Cc1ccc(C(=O)OCC(=O)NC(=O)NC2CCCCC2)cc1`, the figure is 0.62%; as for `O=C(c1cc(C(=O)N2CCN(c3ccc(F)cc3)CC2)cc([N+](=O)[O-])c1)N1CCN(c2ccc(F)cc2)CC1`, 1.38%; as for `CN1CCN(CCCNC(=O)c2ccc(/C=C3\Oc4ccccc4N(Cc4ccc(Cl)cc4)C3=O)cc2)CC1`, 25.6% (active).

Consider `CC1=C(C(N)=O)C(c2ccc(Br)cc2)n2ncnc2N1` (centres undefined), for which the inhibition was 1.51%.

For the molecule `C=CCN(CC=C)S(=O)(=O)c1ccc(C(=O)Nc2sc3c(c2C(N)=O)CCCCC3)cc1`, the inhibition was -0.71%. As for `N#CC1=C(N)Oc2c(sc3ccccc23)C1c1ccco1` (centres undefined), the figure is 15.7% (active); as for `Cc1cc(C)n(C(=O)c2ccc(S(=O)(=O)N3CCCC3)cc2)n1`, 2.03%; as for `COc1ccc(C(=NN)c2ccc(OC)cc2)cc1`, -2.58%. The figure for `CN(CC(=O)Nc1ccc(Cl)cc1)C(=O)CNC(=O)c1ccc2ccccc2c1` is -2.18%; for `O=C(OCC1OC(Oc2ccc(O)cc2)C(O)C(O)C1O)c1ccccc1` (centres undefined) it is -5.64%. As for `COC(=O)C1=C(O)/C(=C/c2ccc(OCC(=O)Nc3ccccc3)cc2)N=C1C`, the figure is 1.71%; as for `COCC(=O)Nc1c(I)c(C(=O)NCC(O)CO)c(I)c(C(=O)N(C)CC(O)CO)c1I` (centres undefined), -5.4%. As for `Cc1ccc(C)c(Cn2nnc3c(=O)[nH]c(C(=O)Nc4ccc(F)cc4)nc32)c1`, the inhibition was 46.5% (active). As to `C=CCOc1ccc(/C=C2\SC(=S)N(CCC(=O)O)C2=O)cc1`, the inhibition was 6.24%. The figure for `CN(C)c1nc(Nc2ccc(Cl)c(Cl)c2)nc(N(C)C)n1` is 0.07%; for `COc1ccc(OC)c(NC(=O)CN(Cc2ccc(Cl)cc2)S(C)(=O)=O)c1` it is 0.99%. On to `O=S(=O)(c1cccc(-c2cn3ccccc3n2)c1)N1CCCC1`, for which the inhibition was -0.43%.

With `Cc1ccc(Oc2nc3ccccc3n3c(C)nnc23)cc1`, the inhibition is -3.88%.

For `CC(Sc1nnnn1C)C(=O)NC(=O)NC1CCCCC1` (centres undefined), the inhibition is 10.8%. With `Cc1ccc(-c2nn(-c3ccccc3)cc2/C=C2\SC(=S)N(CCCCCC(=O)O)C2=O)o1`, the inhibition is 23.8% (active). The figure for `NNC(=O)c1cnn(-c2ccccc2)c1C(F)(F)F` is 0.34%; for `Cc1ccc(NC(=O)/C(=C/c2ccc([N+](=O)[O-])cc2)NC(=O)c2ccccc2)cc1` it is 1.49%; for `Cc1nc(NC(=O)C2CCCCC2)sc1C` it is -0.06%. The figure for `COc1ccc(C(C#N)Nc2ccc(C)cc2)cc1` (centres undefined) is -2.92%. As for `CN1C(=O)/C(=C/c2ccco2)SC1=Nc1cccc(C(=O)O)c1`, the inhibition was -2.67%. Take `O=C(c1ccccc1)N1N=C(c2ccccc2O)CC1c1ccc(Br)cc1` (centres undefined): the inhibition was 6.46%. The figure for `COc1ccc(C2=NN(C(=O)CSc3nnnn3C)C(c3ccco3)C2)cc1` (centres undefined) is -2.47%; for `C1CC1Cc1noc(CN2CCN(CC3CC3)CC2)n1` it is -4.45%. `COc1ccccc1/C=N/Nc1nc(C)c(C(C)=O)s1`: the inhibition was 1.23%. The figure for `Cc1ccc(Oc2nc(-c3ccccn3)nc3ccccc23)cc1` is 17.4% (active); for `COc1c(F)c(F)c(-c2csc(N)n2)c(F)c1F` it is -1.76%; for `O=C(NC(=S)NC1CCS(=O)(=O)C1)c1cccc([N+](=O)[O-])c1` (centres undefined) it is -0.09%. The figure for `CCCCN(CCCC)CCC(O)c1cc2c(Cl)cc(Cl)cc2c2cc(C(F)(F)F)ccc12` (centres undefined) is 17% (active); for `O=C(Nc1ccccc1F)c1ccc(S(=O)(=O)N2CCCCCC2)cc1` it is 0.94%; for `C#CCOCCOCCOCCNc1nc(N2CCN(C(=O)[C@H](C(C)C)n3cc(CCO)nn3)CC2)nc(N2CCN(C(=O)[C@H]([C@@H](C)CC)n3cc(CCCN=C(N)N)nn3)CC2)n1` it is 0.22%.
